From PubChem BioAssay (NCI) come the findings set out here.

The panel holds about 83,000 compounds, 20% with a hit somewhere; the sample as a whole holds those more often.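 48-hour exposure, single concentration, 96-well plates; percent growth endpoint where 0 means no net growth. Active: below 10.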 Unmarked numbers belong to inactive results. Active and inactive are the calls of the source.

What all share (test): NCI-60 one-dose screen, 48 h (100 = growth as untreated, 0 = no growth, -100 = all killed)
What all share (details): 10 µM unless noted

The test system of test [1] is T-47D breast.
The test system of test [2] is BT-549 breast.
Test [3] has as its system MDA-MB-435 melanoma.
Test [4] has as its system SW-620 colon.
Test [5] relates to MCF7 breast.
The subject of test [6] is HCT-116 colon.
The test system of test [7] is HCC-2998 colon.
Test [8] concerns KM12 colon.

Turning to `COc1cc(/C=C/C(=O)c2c(C)oc3nc[nH]c(=O)c23)cc(OC)c1OC`, the growth in test [1] was 58.9%; in test [2], 72.6%; in test [3], 74.4%; in test [4], 77.5%; in test [5], 47.9%; in test [6], 61.3%. For the same compound, the results for the growth in test [7] and in test [8] were 112% and 96.9%, respectively.

Turning to `N#Cc1c(-c2ccc(Cl)cc2)nc(N/N=C/c2cccc(Br)c2)nc1N1CCOCC1`, the growth in test [1] was 67.5%; in test [2], 101%; in test [3] it was 104%; in test [4], 31.5%; in test [5], 72.5%; in test [6] it was 61.5%. Also, the growth in test [7] was 96.1%; in test [8] it was 94.9%.

For the compound `CC(C)(C)c1cc(C(C)(C)C)cc(S(=O)(=O)Nc2cc3ccccc3cc2C(=O)NCCN)c1`, the growth in test [1] is 5.06% (active); in test [2] it was 101%; in test [3] it was 0.859% (active); in test [4] it was -78% (active); in test [5], -10.6% (active); in test [6] it was 11.9%. Also, the growth is -38.6% (active) in test [7] and -33.4% (active) in test [8].

In the case of `CC[C@]1(O)C[C@@H]2CN(CCc3c([nH]c4ccccc34)[C@@](C(=O)OC)(c3cc4c(cc3OC)N(C)[C@H]3[C@@](O)(C(N)=O)[C@H](O)[C@]5(CC)[C@@H]6C[C@@H]6CN6CC[C@]43[C@@H]65)C2)C1`, the growth in test [1] was 92.9%; in test [2], 11.5%; in test [3], -40% (active); in test [4], 26.7%; in test [5], 18.9%; in test [6] it was 6.89% (active). Further, the growth in test [7] was 24.9%; in test [8], 11.9%.

In the case of `Cc1cc(N2CCN(C)CC2)nc(NC2CCCC(Nc3ccnc4cc(Cl)ccc34)C2)n1` (stereo not given), the growth in test [1] was -48.5% (active); in test [2] it was -41.9% (active); in test [3], -86% (active); in test [4], 2.79% (active); in test [5], -10.5% (active); in test [6], -69.6% (active). For the same compound, the growth is 8.13% (active) in test [7] and 10.4% in test [8].

For the compound `O=C(O)c1ccc(N=CC(=O)c2ccc(-c3ccccc3)cc2)cc1`, the growth in test [1] is 100%; in test [2] it was 103%; in test [3], 103%; in test [4], 93.3%; in test [5], 97.6%; in test [6], 97.9%. In addition, the figures for the growth in test [7] and in test [8] were 96.7% and 102%, respectively.

On to `OCCNc1nccc(N2CCN(c3ccnc4cc(Cl)ccc34)CC2)n1`, for which the growth in test [1] is 69%; in test [2], 68.3%; in test [3], 7.31% (active); in test [4] it was 44.4%; in test [5] it was 34.2%; in test [6], 47.1%. Also, the growth in test [7] was 86.4%; in test [8] it was 60.8%.

As to `C#CC(F)(F)[C@]1(O)CC[C@H]2[C@@H]3CCC4=CC(=O)CCC4=C3[C@@H](c3ccc(C(C)=O)cc3)C[C@@]21C`, the growth is 58.4% in test [1]; 106% in test [2]; 102% in test [3]; 81.1% in test [4]; 58% in test [5]; 94.9% in test [6]. The growth in test [7] is 108%; in test [8], 29.8%.

With `COc1cc(-c2nc3ccccc3[nH]2)ccc1OCC(=O)N=Nc1c(O)[nH]c2ccc(Cl)cc12`, the growth in test [1] is -52% (active); in test [2], 9.87% (active); in test [3], -71.1% (active); in test [4] it was -67.8% (active); in test [5] it was -76.9% (active); in test [6] it was -83.6% (active). Further, the growth in test [7] is -62.9% (active); in test [8], -87.2% (active).

As to `O=C(/C=C/C=C/c1ccc2c(c1)OCO2)N/N=C\c1ccc(O)cc1O`, the growth in test [1] is 23.9%; in test [2], 27.3%; in test [3] it was 32.6%; in test [4], 26.5%; in test [5], 14.1%; in test [6], 8.67% (active). Besides, the figures for the growth in test [7] and in test [8] were 38.9% and 23.4%, respectively.

Regarding `Nc1ccc(-c2cc3c(Nc4ccc(Oc5cccc(C(F)(F)F)c5)c(Cl)c4)ncnc3s2)cc1`, the growth is 43.8% in test [1]; 73% in test [2]; 70.3% in test [3]; 101% in test [4]; 34.7% in test [5]; 67.9% in test [6]. Further, the growth is 69% in test [7] and 44.5% in test [8].

Take `N#Cc1c(-c2ccc(Cl)cc2)nc(NN=Cc2ccco2)nc1N1CCOCC1`: the growth in test [1] is 23.2%; in test [2], 58.5%; in test [3] it was 79.4%; in test [4], 82.2%; in test [5] it was 26.2%; in test [6], 76.2%. Moreover, the growth in test [7] was 74.8%; in test [8], 95%.

`Cc1ccc(OC(=O)c2ccc(Cl)cc2)cc1`: the growth was 103% in test [1]; 100% in test [2]; 99.1% in test [3]; 87.3% in test [4]; 102% in test [5]; 57.9% in test [6]. Further, the figures for the growth in test [7] and in test [8] were 95.3% and 104%, respectively.

As to `COc1cc2c(cc1-c1c(C)noc1C)ncc1nc(C3CCC(F)(F)CC3)n([C@H](C)COC(F)F)c12`, the growth in test [1] is 46%; in test [2] it was 61.9%; in test [3] it was 36.8%; in test [4] it was 57.3%; in test [5], 18.7%; in test [6] it was 33%. In addition, the growth was 46.4% in test [7] and 45.4% in test [8].

In the case of `O=C(COc1ccc(-c2nc3cc(Cl)c(Cl)cc3[nH]2)cc1)N=Nc1c(O)[nH]c2ccccc12`, the growth in test [1] is -37.9% (active); in test [2] it was 64.7%; in test [3], 25.6%; in test [4], -32.3% (active); in test [5], -49.7% (active); in test [6], 16.2%. Further, the growth in test [7] is -3.87% (active); in test [8], -38.8% (active).
